Hit rate of the full screen: of about 57,000 sequences, about 3,700 (6.5%) were called active. Rule as the data show it: active = GI50 up to about 1.1 µM and inactive = higher. A selection follows. Results with a measured potency or affinity are listed apart.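 Results reflect a 48-hour exposure of cells in 96-well plates to compound at five concentrations. GI50 is the concentration that inhibits growth by half.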 A value given as a limit tells only on which side of the number the result lay.

This passage reports GI50 results from ChEMBL document CHEMBL1201862, “PubChem BioAssay data set” (2004).

The assay has as its system IGROV-1. Briefly: NCI tumour cell line growth inhibition, 48 h.
Consider “[Bis(aminomethyl)pentamethylenesilane]dichloropaltinum(II), CHEMBL2146202”, for which the GI50 is 41.9 µM. For “[Bis(aminomethyl)pentamethylenesilane]tetrachloropaltinum(IV), CHEMBL2146204” the value was 10.5 µM. For CISPLATIN, CHEMBL11359 the value was 2.02 µM; for “mu-(1,7-nanodiamine-N,N')bis-(cis-aminedichloroplatimum (II)), CHEMBL2146215”, 29 µM. The substance “[Bis(aminomethyl)tetramethylenesilane]dichloropaltinum(II), CHEMBL2146205” gave a GI50 of 36.8 µM. For “[Bis(aminomethyl)dimethylsilane]dichloroplatinum (II), CHEMBL2146201” the value was above 100 µM.

With “[Bis(aminomethyl)diethylsilane]tetrachloroplatinum(IV), CHEMBL2146203”, the GI50 worked out at 15.5 µM. “[Bis(aminomethyl)ethylmethylsilane]tetrachloroplatinum(IV), CHEMBL2146192” yielded a GI50 of 16 µM. The figure for “cis-Bis[[(trimethylsilyl)methyl]amino]tetrachloroplatinum(IV), CHEMBL2146191” is 15.4 µM; for “[Bis(aminomethyl)dimethylsilane]tetrachloroplatinum(IV), CHEMBL2146190” it is 15.4 µM. The figure for “[Bis(aminomethyl)tetramethylenesilane]tetrachloropaltinum(IV), CHEMBL2146189” is 6.1 µM.
